# According to PubChem BioAssay (NCATS):
# Results filed as inconclusive are left out. Calls of active or inactive are those of the source. Calls come from the whole dose curve; as a rule, active = well fitted cell-killing curve with a large enough effect; inconclusive = small, poorly fitted or top-dose-only effect, or effect the other way; inactive = flat fitted curve, though single readings scatter.
# Tested on: JEG-3
# Experiment: Primary qHTS to identify gynecologic anti-cancer compounds using libraries of approved drugs and bioactive compounds (AID 1345084); note: nearly all actives have a fitted effect of over 55% in size
# Conditions: Gynecologic cancer cell panel viability, ATPlite luminescence, 48 h; series mostly up to 57.5 µM; activity change, negative = cytotoxicity: at the top concentration
# Procedure, shortened: (§1)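 ATP-based viability (ATPlite), 1,000 cells/well, 16 h pre-incubation, 48 h compound at 37 C, 5% CO2, 15 min RT before read.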
# % is set by controls: 0 for no effect and ±100 for the full control effect; potency is the fitted concentration of half-maximal effect.
SMILES,"activity change, negative = cytotoxicity",Potency
CC(=O)OC[C@H]1O[C@H](O[C@]2(CO)O[C@H](CO)[C@@H](OC(=O)/C=C/c3ccccc3)[C@@H]2O)[C@H](O)[C@@H](O)[C@@H]1O,11.1% [at 25.3 µM] (inactive),–
C=C(C)C1CC[C@]2(C(=O)O)CC[C@]3(C(=O)O)[C@H](CCC4[C@@]5(C)CC[C@H](O)C(C)(C)C5CC[C@]43C)C12 (stereo partly specified),-5.43% [at 25.3 µM] (inactive),–
COc1cc(/C=C/C(=O)O[C@H]2[C@H](O)[C@@H](CO)O[C@@]2(CO)O[C@H]2O[C@H](CO)[C@@H](O)[C@H](O)[C@H]2O)ccc1O,-2.96% [at 25.3 µM] (inactive),–
CC1(C(=O)O)CCCC2(C)C3CCC4CC3(CCC12)CC4=O (stereo unspecified),13.6% (inactive),–
C/C=C/C(O)C1OC(=O)CC1Nc1ccc(C(=O)O)cc1 (stereo unspecified),17.9% (inactive),–
C=C(CO[C@@H]1O[C@H](CO[C@@H]2OC[C@](O)(CO)[C@H]2O)[C@@H](O)[C@H](O)[C@H]1O)C1Cc2cc(C(C)=O)ccc2O1 (stereo partly specified),5.33% [at 25.3 µM] (inactive),–
COc1ccc([C@@]2(O)c3c(ccc4c3OC(C)(CCC=C(C)C)C=C4)NC(=O)[C@@H]2OC)cc1 (stereo partly specified),0.447% [at 25.3 µM] (inactive),–
C=C1C[C@]23C[C@H]1[C@@H](O)C[C@H]2[C@@]12C=C[C@H](O)[C@@](C)(C(=O)O1)[C@H]2[C@@H]3C(=O)O,1.91% [at 38.5 µM] (inactive),–
C=C1C(=O)O[C@@H]2C[C@H](C)[C@@]3(O)C=C(C(C)=O)[C@]4(CC3C[C@H]12)C(=O)O[C@H]1C[C@@H](C)C(CCC(C)=O)=CC[C@H]14 (stereo partly specified),-2.85% [at 25.3 µM] (inactive),–
CCC(C)C(=O)OC1CC(C)C=C2C=CC(C)C(CCC(O)CC(O)CC(=O)O)C21 (stereo unspecified),7.93% [at 25.3 µM] (inactive),–
OC[C@H]1O[C@@H](OCCc2ccccc2)[C@H](O[C@@H]2OC[C@](O)(CO)[C@H]2O)[C@@H](O)[C@@H]1O,-0.419% [at 25.3 µM] (inactive),–
CC1=C(C(=O)O)/C(=C\CO[C@@H]2O[C@H](CO)[C@@H](O)[C@H](O)[C@H]2O)C(OC(=O)/C=C\c2ccc(O)cc2)C1 (stereo partly specified),9.34% [at 25.3 µM] (inactive),–
CC1(C)CCCC2(C)C1C(O)C=C(CO)C2(O)CO (stereo unspecified),-0.318% (inactive),–
C/C=C(\C)C(=O)OCC1OC(OC2OC(COC(=O)/C(C)=C/C)C(OC3OC(CO)C(OC(=O)/C(C)=C/C)C(OC(=O)/C(C)=C/C)C3O)C(O)C2O)C(O)C(O)C1OC1OC(CO)C(OC(=O)/C(C)=C/C)C(OC(=O)/C(C)=C/C)C1O (stereo unspecified),-2.52% [at 11.6 µM] (inactive),–
COc1c2c(c(C)c3c1C(=O)OC3)O[C@@]1(C)CCC3(C(C)(C)O)OC(=O)CC[C@]3(C)[C@H]1C2 (stereo partly specified),-1.34% [at 25.3 µM] (inactive),–
COc1ccc(C[C@H](N)C(=O)N[C@@H]2[C@H](O)[C@H](n3cnc4c(N(C)C)ncnc43)O[C@@H]2CO)cc1,–,3.55 µM (active)
OC1CCC(Nc2ncc3nc(Nc4c(F)cc(F)cc4F)n([C@H]4CCOC4)c3n2)CC1 (stereo partly specified),-3.11% (inactive),–
Cn1cc(-c2ccc3nnc(Sc4ccc5nn(C)cc5c4)n3n2)cn1,-4.48% (inactive),–
COc1cc(N)c(Cl)cc1C(=O)NC[C@@H]1CCN2CCC[C@@H]12,11% (inactive),–
CC1(C)CCCC2(C)C1CC=C1C(=O)OC(O)C12O (stereo unspecified),-1.25% (inactive),–
CCOc1ccc(S(=O)(=O)n2c(C)nc3ccccc32)cc1,0.15% [at 25.3 µM] (inactive),–
CC(C)[C@H]1CC[C@@]2(O)COC(=O)[C@H]2[C@@H]1/C=C(\CO)C(=O)O,-8.86% (inactive),–
CC(O)CO[C@@H]1O[C@H](CO)[C@@H](O)[C@H](O)[C@H]1O (stereo partly specified),-3.25% (inactive),–
CC1(C=O)CC[C@]2(C(=O)O[C@@H]3O[C@H](CO)[C@@H](O)[C@H](O)[C@H]3O)CC[C@]3(C)C(=CCC4[C@@]5(C)C[C@H](O)[C@H](O[C@@H]6OC[C@@H](O)[C@H](O)[C@H]6O)[C@@](C)(CO)C5CC[C@]43C)C2C1 (stereo partly specified),12.1% [at 11.6 µM] (inactive),–
COC1C(CO)OC(n2cnc3c(=O)[nH]cnc32)C1O (stereo unspecified),9.76% (inactive),–
Cc1csc(NC(=O)c2ccc(COc3cccc(Cl)c3)o2)n1,7.02% (inactive),–
CC[C@@](C)(Nc1ccnc(-c2c[nH]c3ncccc23)n1)C(=O)NCC(F)(F)F,5.82% (inactive),–

# Tested on: OV90
# Experiment: as above
# Conditions: Gynecologic cancer cell panel viability, ATPlite luminescence, 48 h; series mostly up to 57.5 µM; activity change, negative = cytotoxicity: at the top concentration
# Procedure, shortened: as §1
SMILES,"activity change, negative = cytotoxicity",Potency
COc1ccc(-c2nc(-c3ccc(-c4cccc(Cl)c4)o3)[nH]c2-c2ccc(OC)cc2)cc1,-1.17% (inactive),–
CC(=O)c1c(O)cc(O[C@@H]2O[C@H](CO)[C@@H](O)[C@H](O)[C@H]2O)cc1O,0.93% [at 38.5 µM] (inactive),–
C=C1C(O)C(O)C2(CC3C(C)=CCC4C(C)(CO)CCCC34C)OC2C1O (stereo unspecified),2.1% [at 38.5 µM] (inactive),–
O=C1NC(Cc2c[nH]c3ccccc23)C(=O)NC1Cc1c[nH]c2ccccc12 (stereo unspecified),-19.7% [at 38.5 µM] (inactive),–
CC1CCC2(C=O)C(CO)=CCCC2C1(C)CC(=O)O (stereo unspecified),1.47% (inactive),–
COc1cc(C)c(C(=O)O[C@H]2[C@@H](OC(C)=O)[C@H](n3ccc(=O)[nH]c3=O)O[C@@H]2CO)c(OC)c1,6.75% [at 25.3 µM] (inactive),–
COC(=O)C1=CO[C@@H](O[C@@H]2O[C@H](CO)[C@@H](O)[C@H](O)[C@H]2O)[C@@H]2[C@@](C)(O)[C@@H](OC(=O)/C=C/c3ccc(O)cc3)C[C@]12O,-1.92% [at 25.3 µM] (inactive),–
C[C@@H]([C@@H](O)c1ccc(O)cc1)N1CCC(O)(c2ccccc2)CC1,-8.42% (inactive),–
N#C[C@@H]1C[C@H](F)CN1C(=O)CNC1[C@H]2CN(C(=O)c3ccc(F)cc3)C[C@@H]12 (stereo partly specified),15.7% (inactive),–
C=C1CCC2C(C)(C(=O)OC)CCCC2(C)C1CCC(C)CC(=O)O (stereo unspecified),1.23% [at 38.5 µM] (inactive),–
C[C@@H]1C(=O)O[C@H]2C[C@]34[C@H]5C[C@@H](C(C)(C)C)[C@]36[C@@H](OC(=O)[C@H]6O)O[C@]4(C(=O)O5)[C@]21O,-21.5% [at 25.3 µM] (inactive),–
COC(=O)C1=COC(O[C@@H]2O[C@H](CO)[C@@H](O)[C@H](O)[C@H]2O)[C@H]2[C@@H]1[C@H](OC(=O)CCc1ccc(O)cc1)C[C@]2(C)O (stereo partly specified),9.47% [at 25.3 µM] (inactive),–
CC(=O)OC[C@H]1O[C@H](O[C@]2(CO)O[C@H](CO)[C@@H](OC(=O)/C=C/c3ccccc3)[C@@H]2O)[C@H](O)[C@@H](O)[C@@H]1O,10.1% [at 25.3 µM] (inactive),–
C=C(C)C1CC[C@]2(C(=O)O)CC[C@]3(C(=O)O)[C@H](CCC4[C@@]5(C)CC[C@H](O)C(C)(C)C5CC[C@]43C)C12 (stereo partly specified),-6.32% [at 25.3 µM] (inactive),–
COc1cc(/C=C/C(=O)O[C@H]2[C@H](O)[C@@H](CO)O[C@@]2(CO)O[C@H]2O[C@H](CO)[C@@H](O)[C@H](O)[C@H]2O)ccc1O,1.9% [at 25.3 µM] (inactive),–
CC1(C(=O)O)CCCC2(C)C3CCC4CC3(CCC12)CC4=O (stereo unspecified),12.3% (inactive),–
C/C=C/C(O)C1OC(=O)CC1Nc1ccc(C(=O)O)cc1 (stereo unspecified),-2.61% (inactive),–
C=C(CO[C@@H]1O[C@H](CO[C@@H]2OC[C@](O)(CO)[C@H]2O)[C@@H](O)[C@H](O)[C@H]1O)C1Cc2cc(C(C)=O)ccc2O1 (stereo partly specified),-3.05% [at 25.3 µM] (inactive),–
COc1ccc([C@@]2(O)c3c(ccc4c3OC(C)(CCC=C(C)C)C=C4)NC(=O)[C@@H]2OC)cc1 (stereo partly specified),27.3% [at 25.3 µM] (inactive),–
C=C1C[C@]23C[C@H]1[C@@H](O)C[C@H]2[C@@]12C=C[C@H](O)[C@@](C)(C(=O)O1)[C@H]2[C@@H]3C(=O)O,9.24% [at 38.5 µM] (inactive),–

SMILES,"activity change, negative = cytotoxicity",Potency
C=C1C(=O)O[C@@H]2C[C@H](C)[C@@]3(O)C=C(C(C)=O)[C@]4(CC3C[C@H]12)C(=O)O[C@H]1C[C@@H](C)C(CCC(C)=O)=CC[C@H]14 (stereo partly specified),0.633% [at 25.3 µM] (inactive),–
CCC(C)C(=O)OC1CC(C)C=C2C=CC(C)C(CCC(O)CC(O)CC(=O)O)C21 (stereo unspecified),-2.7% [at 25.3 µM] (inactive),–
OC[C@H]1O[C@@H](OCCc2ccccc2)[C@H](O[C@@H]2OC[C@](O)(CO)[C@H]2O)[C@@H](O)[C@@H]1O,7.22% [at 25.3 µM] (inactive),–
CC1=C(C(=O)O)/C(=C\CO[C@@H]2O[C@H](CO)[C@@H](O)[C@H](O)[C@H]2O)C(OC(=O)/C=C\c2ccc(O)cc2)C1 (stereo partly specified),8.99% [at 25.3 µM] (inactive),–
CC1(C)CCCC2(C)C1C(O)C=C(CO)C2(O)CO (stereo unspecified),-3.22% (inactive),–
C/C=C(\C)C(=O)OCC1OC(OC2OC(COC(=O)/C(C)=C/C)C(OC3OC(CO)C(OC(=O)/C(C)=C/C)C(OC(=O)/C(C)=C/C)C3O)C(O)C2O)C(O)C(O)C1OC1OC(CO)C(OC(=O)/C(C)=C/C)C(OC(=O)/C(C)=C/C)C1O (stereo unspecified),-3.76% [at 11.6 µM] (inactive),–
COc1c2c(c(C)c3c1C(=O)OC3)O[C@@]1(C)CCC3(C(C)(C)O)OC(=O)CC[C@]3(C)[C@H]1C2 (stereo partly specified),7.28% [at 25.3 µM] (inactive),–
COc1ccc(C[C@H](N)C(=O)N[C@@H]2[C@H](O)[C@H](n3cnc4c(N(C)C)ncnc43)O[C@@H]2CO)cc1,–,7.94 µM (active)
OC1CCC(Nc2ncc3nc(Nc4c(F)cc(F)cc4F)n([C@H]4CCOC4)c3n2)CC1 (stereo partly specified),0.323% (inactive),–
Cn1cc(-c2ccc3nnc(Sc4ccc5nn(C)cc5c4)n3n2)cn1,9.36% (inactive),–
COc1cc(N)c(Cl)cc1C(=O)NC[C@@H]1CCN2CCC[C@@H]12,-3.52% (inactive),–
CC1(C)CCCC2(C)C1CC=C1C(=O)OC(O)C12O (stereo unspecified),-16.9% (inactive),–
CCOc1ccc(S(=O)(=O)n2c(C)nc3ccccc32)cc1,5.79% [at 25.3 µM] (inactive),–
CC(C)[C@H]1CC[C@@]2(O)COC(=O)[C@H]2[C@@H]1/C=C(\CO)C(=O)O,-1.61% (inactive),–
CC(O)CO[C@@H]1O[C@H](CO)[C@@H](O)[C@H](O)[C@H]1O (stereo partly specified),-2.11% (inactive),–
CC1(C=O)CC[C@]2(C(=O)O[C@@H]3O[C@H](CO)[C@@H](O)[C@H](O)[C@H]3O)CC[C@]3(C)C(=CCC4[C@@]5(C)C[C@H](O)[C@H](O[C@@H]6OC[C@@H](O)[C@H](O)[C@H]6O)[C@@](C)(CO)C5CC[C@]43C)C2C1 (stereo partly specified),9.96% [at 11.6 µM] (inactive),–
COC1C(CO)OC(n2cnc3c(=O)[nH]cnc32)C1O (stereo unspecified),11.6% (inactive),–
Cc1csc(NC(=O)c2ccc(COc3cccc(Cl)c3)o2)n1,3.56% (inactive),–
CC[C@@](C)(Nc1ccnc(-c2c[nH]c3ncccc23)n1)C(=O)NCC(F)(F)F,2.09% (inactive),–
